Compounds without any hit were thinned out: in the full panel of roughly 83,000, 20% have a hit.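 Cells were grown in 96-well plates and exposed to the test compound at a single concentration for 48 hours; results are reported as percent growth, with values below 10 considered active.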 A number with no mark means an inactive call. The source made the active and inactive calls.
Each molecule was assayed on HL-60(TB) leukemia (assay: NCI-60 one-dose screen, 48 h (100 = growth as untreated, 0 = no growth, -100 = all killed)). Conditions: 10 µM unless noted.

Compound | growth
Cc1nc(Nc2nc3ccccc3o2)nc(-c2cccc([N+](=O)[O-])c2)c1C(=O)Nc1ccc(F)c(Cl)c1 | -22.1% (active)
Cc1cc(=NO)cc(C)n1O | 81.6%
COc1cc2cc(NCc3ccc(Cl)cc3)nc(C)c2cc1OC | 31.3%
COC(=O)/C=C1\Sc2cc(F)ccc2NC1=O | 97.7%
Cc1ccccc1C[P+](c1ccccc1)(c1ccccc1)c1ccccc1 | 1.16% (active)
C=C1C(=O)O[C@H]2[C@H]1CC/C(COC(=O)/C=C\C(=O)NCc1ccc(Cn3c(=O)sn(CCCC)c3=O)cc1)=C\CC[C@@]1(C)O[C@@H]21 | -45.6% (active)
CCC(C)Oc1cc(/C=N/NC(=O)c2cnn3c2NC(c2ccccc2)C3)ccc1OC (stereo not given) | 32.2%
CC1(C)OC(=O)C(=Cc2cccc(Br)c2)C(=O)O1 | 83.4%
Nc1nc(-c2cnccn2)nn1-c1nc2ccccc2s1 | 100%
COc1ccc(C(=O)/C=C/c2cc(-c3ccc(OC)c(OC)c3)n[nH]2)cc1OC | -25.4% (active)
O=C(Nc1ccccc1-c1nc2ccccc2c(=O)[nH]1)c1cc2ccccc2[nH]1 | 65.5%
CC(=O)O[C@]1(C(C)=O)CC[C@H]2[C@@H]3C=C(Cl)C4=CC(=O)CC[C@]4(C)[C@H]3CC[C@@]21C | 104%
O=C1/C(=C\c2cn(CC(O)CN3CCCCC3)c3ccccc23)c2ccccc2N1c1c(Cl)cccc1Cl (stereo not given) | -36.5% (active)
CC(C)=CCC[C@](C)(O)C1CC[C@]2(C)[C@@H]1CC[C@@H]1[C@@]3(C)CC/C(=N\OCCC#N)C(C)(C)[C@@H]3CC[C@]12C (stereo not given in full) | 69.3%
CO[C@@H](C)Cn1c(=O)n(C)c2cnc3ccc(-c4cncc(C(C)(C)O)c4)cc3c21 | 8.97% (active)
Cn1ccc2c3c(ccc21)CC3=O | 113%
Cc1ccc(S(=O)(=O)N2CCC(C(=O)Nc3ccc(F)cc3F)CC2)cc1 | 88.2%
CC1(C)C(N)=Nc2cc(OCCCN3Cc4ccc(OCCc5cn(CC(=O)N6CCC(CCN7CCCC7)CC6)nn5)cc4C3)c(OCC3CC3)cc21 | 97.3%
CCCCCCCCCC(C)NC(=O)CCl (stereo not given) | 92.3%
CS(=O)(=O)N(c1cc(-c2ccc3ncnc(Nc4cccc(Cl)c4)c3c2)cnc1Cl)S(C)(=O)=O | 8.46% (active)

Compound | growth
CCCCCCCCCCCCCOC(=O)c1c(C)[nH]c(/C=C2\N=C(c3ccc[nH]3)C=C2OC)c1C | 9.46% (active)
Cc1ccc(C2CC(c3nc(-c4ccc(Cl)cc4)oc3C)=NN2C(=O)c2ccncc2)cc1 (stereo not given) | 97.7%
c1ccc(Nc2ccccn2)cc1 | 64.9%
O=S(=O)(Nc1ccc2ccccc2c1)c1ccc(-c2cnc(C3CC3)o2)cc1 | -28% (active)
CCOC(=O)c1sc(NC(=O)COc2cccc(/C=C3\Cc4ccc(Cl)cc4C3=O)c2)nc1C | 120%
Cc1cc2nc(-c3c(N)ncc(C#N)c3-c3ccc(Cl)cc3)[nH]c2cc1C | 89.5%
Nc1cccc(S(=O)(=O)c2cccc(N)c2)c1 | -10.6% (active)
COc1ccc(/C=N/C2=C(C#N)C(c3ccc(N(C)C)cc3)c3ccc4ccccc4c3O2)cc1 (stereo not given) | 19.6%
C#Cc1cccc(NC(=O)Nc2ccccc2NC(=O)CCl)c1 | 16.8% [8.25 µM]
COc1cc(C(=O)c2c(-c3ccccc3)oc3c(OC)cccc23)cc(OC)c1O | 3.31% (active)
O=C(O)C#Cc1ccc(Cl)cc1 | 94.1%
CSC1=Nc2c(c(C)c(-c3ccccc3)n2CCCC(=O)O)C2=NC(=O)C[C@H](C)N12 | 93.2%
Cc1c2cnccc2c(C)c2c1c1cc(C#N)ccc1n2C | -48.8% (active)
COc1ccc(C(C)C=O)cc1 (stereo not given) | 96.9%
COc1ccc(/C=c2\c(=O)n(-c3ccccc3)c3nn4c(n23)=NNC42CCCCC2)cc1 | 110%
c1cc(OCCN2CCCC2)ccc1CNc1ccc2nc(CCC3CCCCC3)[nH]c2c1 | -4.69% (active)
O=C1CN2CCC1C/C2=C\c1ccnc2c(Cl)cccc12 (stereo not given) | 91.8%
O=C(NC(=S)N1CC=CCC1)c1ccccc1 | 125%
CNCCOc1nc2c3cnccc3cc(-c3cc(OC)c(OC)c(OC)c3)c2c2ccncc12 | -25.8% (active)
CCOC(=O)c1ccc2nc(-c3c(C)nn(-c4ccccc4)c3N3CCOCC3)[nH]c2c1 | 95.4%

Source: PubChem BioAssay (NCI)
